Measurements reported in PubChem BioAssay AID1745849 (National Center for Advancing Translational Sciences (NCATS), 2022).
Among all 2,100 compounds or so, about 320 (15%) were called active. Inconclusive results (about 52%) are left out. The list shows a part of the results. A number with no mark means an inactive call. The call rests on the fitted dose curve; in most records, active means well fitted cell-killing curve with a large enough effect; inconclusive means small, poorly fitted or top-dose-only effect, or effect the other way; inactive means flat fitted curve, though single readings scatter.

assay: Viability Counterscreen for CMV-Luciferase Assay of Inhibitors of ATXN expression; conditions: HEK-293 CMV-luciferase cells viability, protease fluorescence, 24 h; activity change, negative = cytotoxicity: at the top concentration; further: nearly all actives have a fitted effect of over 55% in size
Excerpt: PI: Daniel Scoles Ph.D. University of Utah School of Medicine, Salt Lake City, Utah MLPCN Grant: NS073009 Spinocerebellar ataxia type 2 (SCA2) is a multisystem neurodegenerative disease caused by a dominantly acting mutation leading to expansion of a polyQ domain in the ataxin-2 protein (ATXN2). SCA2 patients develop progressive ataxia and later lose function in other neuronal systems. Prominent parkinsonian signs develop in some patients. Like many neurodegenerative disorders, no symptomatic or disease-modifying treatments are known. The primary objective of the proposed research is to identify compounds inhibiting ATXN2 expression and to test them for efficacy in SCA2 mouse models. We have developed a cell-based assay paired with an in vivo mouse model using identical luciferase expression constructs. This approach takes advantage of an ATXN2-luciferase transgene, with the luciferase gene flanked by the upstream and downstream portions of the ATXN2 gene. Here we describe a 5-7 dose quantitative high thoroughput screen (qHTS) for compounds lowering ATXN2 expression. We screened the NIH Molecular Libraries Small Molecule Repository (MLSMR) and NCGC's mechanistically annotated (MIPE) and drug repurposing (NPC) collections of compounds for lowering expression of an ATXN2-luciferase reporter in HEK-293 cells. The assay is a multiplexed cell viability assay to ensure target reduction in the absence of cytotoxicity. Secondary qHTS assays included a CMV-luciferase reporter expressed in HEK-293 cells as well as a biochemical assay using recombinant luciferase to detect inhibitors of the reporter enzyme. Compounds that inhibit ATXN2 expression but is not cytotoxic were selected for confirmatory and secondary screens.
PROTOCOL TABLE (as described by Inglese J, Shamu CE and Guy RK. 2007) SEQUENCE No. (e.g., 1, 2, 3, etc.); […] (e.g., Cells, Incubation, Reagent, etc.); VALUE; DESCRIPTION. 1; Cells; 4 uL; white, solid bottom, 1536-well Greiner assay plate. 2; Incubation; 2 hr; 37 degree C in 5% humidified CO2. 3; Compounds; 23 nL; Kalypsis pintool (Wako USA) equipped with a 1536-well pin head. 4; Incubation; 24 hr; 37 degree C in 5% humidfified CO2. 5; Reagent; 1 uL; Gly-Phe-7-Amino-4-trifluoromethylcoumarin. 6; Incubation; 30 min; 37 degree C in 5% humidfified CO2. 7; Detection; Fluorescence; Viewlux plate reader (PerkinElmer). 8; Reagent; 3 uL; SteadyGlo luciferase solution (Promega). 9; Incubation; 5 min; room temperature. 10; Detection; Luminescence; ViewLux plate reader (PerkinElmer). NOTES (numbers refer to Sequence numbers above) 1. HEK-293 cells expressing CMV-luciferase reporter (designated as SC cells) were suspended in phenol-red free DMEM and dispensed in assay plates using a Multidrop Combi dispenser (Thermo Fisher Scientific). 2. Assay plates were incubated. Evaporation was prevented by covering assay plates with metal lids containing holes to allow gas diffusion. 3. Compounds were added in a dose response manner with the final concentrations of 57, 11.4, 2.28, 0.46, 0.091, 0.018, 0.0037 uM. Vehicle-only plates, with DMSO being pin-transferred to columns 5-48, were inserted uniformly at the beginning and the end of each library to monitor and record any shifts in assay performance. 5. 125 uM Gly-Phe-7-Amino-4-trifluoromethylcoumarin (MP Biomedicals) working concentration was used at a final concentration of 25 uM. 7. To assess cell viability; the assay plates were read using the ViewLux high-throughput CCD imager (PerkinElmer), wherein single end-point fluorescence measurement was acquired (excitation 405/10; emission 540/25 nm). 8. Detection reagent SteadyGlo Luciferase (Promega) was added to the assay plate. 10. Luminescence is then measured on the ViewLux imager equipped with a clear emission filter using a 2 sec exposure. […]
On the % scale 0 is the no-effect control and ±100 the full control effect; potency means the concentration at half of the fitted maximal effect.

SMILES | activity change, negative = cytotoxicity | Potency
Oc1c(C(Nc2cccc(C(F)(F)F)c2)c2cccnc2)ccc2cccnc12 (centres undefined) | -27.3% [at 57.5 µM] | 
CSc1cccc(NC(=O)c2ccc(CN3CCc4ccccc4C3)cc2)c1 | -27.3% [at 57.5 µM] | 
COc1ccc(C(=O)NC(=C(Cl)Cl)S(=O)(=O)c2ccc(C)cc2)cc1 | -28.4% | 
Cc1cc(SCC(=O)N/N=C/c2ccc(O)cc2O)c(C)cc1Br |  | 11.2 µM (active)
O=C(NNc1nc2ccc(Cl)cc2s1)c1cc(-c2cccs2)nc2ccccc12 | -18.1% | 
CCOC(=O)c1c(-n2cccc2)sc2c1CCCC2=O | 9.15% [at 57.5 µM] | 
CN(C)CCNc1ccc2ncn3c4ccc(O)cc4c(=O)c1c23 | 7.3% | 
Cc1csc2ncnc(NC3CCN(Cc4ccccc4)CC3)c12 | -5.28% [at 57.5 µM] | 
CCOc1ccc(NCc2cccn2-c2nnc(N3CCC(C(=O)NCCCN4CC(C)CC(C)C4)CC3)s2)cc1 (centres undefined) | -19.6% | 
O=C(Oc1c(CN2CCOCC2)cc(Cl)c2cccnc12)c1ccccc1 | -15.7% | 
S=C(Nc1ccccc1)Nc1ccc(OCc2ccc(Cl)cc2Cl)cc1 | -10% [at 57.5 µM] | 
O=C(CNC(=O)c1ccco1)N/N=C/c1cc(Br)ccc1O | -12.2% [at 57.5 µM] | 
O=c1c2ccc(Cl)cc2nc(-c2cccc(C(F)(F)F)c2)n1O |  | 10 µM (active)
CN(Cc1ccccc1)C1=CC(=[N+]2CCCC2)CC(C)(C)C1 | -15.5% | 
CC1(C)Cc2c(c(-c3ccco3)nc3sc4c(NCCN5CCOCC5)ncnc4c23)CO1 | -20.2% [at 57.5 µM] | 
COc1cnc(-c2ccccn2)nc1NC(C)C |  | 6.31 µM (active)
Cc1nc(N=C(N)N)nc2c(C)cccc12 |  | 8.91 µM (active)
Cc1ccc(S(=O)(=O)/N=C(\Sc2ccccc2)c2ccccc2)cc1 |  | 15.8 µM (active)
COc1ccc(O)c(/C=N/NC(=O)CCC(=O)Nc2cccc(C)c2)c1 | 16.1% [at 57.5 µM] | 
CC(Nc1ccccc1CO)C(=O)Nc1cccc(Cl)c1Cl (centres undefined) | -16.1% [at 57.5 µM] | 
O=C(NCc1cc(C(F)(F)F)ccc1Cl)c1cccc2c1C(=O)c1ccc(N3CCOCC3)cc1S2(=O)=O | -8.41% | 
CCCC(=O)NC(c1ccc(OC)cc1)c1c(O)ccc2ccccc12 (centres undefined) |  | 10 µM (active)
O=C(N/N=C/c1cc(Br)ccc1O)c1ccncc1 | -12.8% | 
COc1cccc(-c2sc3ccccc3c2-c2ccc(OCCN3CCCC3)cc2)c1 | -4.65% | 
C=CCOC(=O)C1=C[C@@H](c2ccc3c(c2)OCO3)C[C@@H](OCCCCO)O1 | -10.7% [at 57.5 µM] | 

SMILES | activity change, negative = cytotoxicity | Potency
COc1cc(Br)cc(/C=N/NC(=O)Cc2ccc(C(F)(F)F)cc2[N+](=O)[O-])c1O | -26.5% [at 57.5 µM] | 
CC(C)N(Cc1ccccc1)C(=O)/C=C/c1ccccc1[N+](=O)[O-] | -9.06% [at 57.5 µM] | 
O=C(N/N=C/c1ccc([N+](=O)[O-])o1)c1ccc2c(c1)OCO2 |  | 17.8 µM (active)
CCCCC1C(=O)CC[C@H]2[C@@H]1CC(=O)[C@@H]2C/C=C\CCCC(=O)O (some centres undefined) | -4.83% | 
NC(=O)c1cc([N+](=O)[O-])ccc1NCc1ccc(N)cc1 |  | 22.4 µM (active)
CC(N)c1csc(NC(=O)c2cc(C(C)(C)C)nn2Cc2ccccc2)n1 (centres undefined) | 7.86% | 
Cc1ccc(F)cc1-c1cc2nc(NCCCN(C)C)n(C)c(=O)c2s1 | -13.1% [at 57.5 µM] | 
O=C(Nc1ccc(Oc2ccc(NC(=O)Nc3ccc([N+](=O)[O-])cc3)cc2)cc1)Nc1ccc([N+](=O)[O-])cc1 |  | 10 µM (active)
O=C(Nc1cccc2ccccc12)OC1C=CS(=O)(=O)C1 (centres undefined) | -14.6% | 
COc1cc(CNCc2ccncc2)cc(Br)c1OCc1ccccc1F | -8.06% | 
COc1cc(OC)c(OC)cc1/C=C1\CC(C)C/C(=C\c2cc(OC)c(OC)cc2OC)C1=O (centres undefined) | -29.6% [at 57.5 µM] | 
Nc1nc(NCCCN2CCOCC2)nc(Nc2cccc(Cl)c2)c1[N+](=O)[O-] | -19.8% | 
CCN(CC)CCNC(=O)CCc1c(C)nc2c(c(C)nn2-c2ccc(C)cc2)c1C |  | 3.55 µM (active)
CC(=O)NC(c1cccc([N+](=O)[O-])c1)c1ccc2cccnc2c1O (centres undefined) |  | 1.58 µM (active)
O=C(N/N=C(\c1ccccc1)c1ccccn1)c1ccccc1Cl |  | 7.94 µM (active)
CCOC(=O)N(C)c1c(CC)nc2c(OCc3ccccc3OC)cccn12 | 14.1% [at 57.5 µM] | 
CC1(C(=O)NCc2ccco2)CCN1C(=O)C1(c2ccccc2)CC1 (centres undefined) | -2.99% | 
COc1cccc(C(=O)NC2CC3CCCC(C2)N3CC(=O)Nc2ccccc2C(F)(F)F)c1 (centres undefined) | -15.7% [at 57.5 µM] | 
Cc1ccc(NC(=O)/C=C/c2ccc([N+](=O)[O-])s2)c(C)c1 | 10.5% | 
CCCC(=O)NC(c1ccc(C(C)C)cc1)c1ccc2cccnc2c1O (centres undefined) | -20.8% | 
Cc1ccc(C(=O)COC(=O)c2ccc3c(c2)C(=O)N(c2cccc4ncccc24)C3=O)cc1 |  | 22.4 µM (active)
CN(CC(=O)Nc1ccc(Cl)c(C(F)(F)F)c1)C(=O)c1cccnc1Sc1ccccc1 | 11.2% [at 57.5 µM] | 
COc1ccc(NC(=O)c2cc(-c3cc(Cl)ccc3OC)n[nH]2)cc1OC |  | 0.398 µM (active)
Cc1cc(OCC(=O)NC(C)c2ccccc2)ccc1[N+](=O)[O-] (centres undefined) | 1.14% | 
